According to the supplement of paper PMC12067093, “Discovery and optimisation of a covalent ligand for TRIM25 and its application to targeted protein ubiquitination” (Chemical Science, 2025):
About 21,000 targets were measured; listed, in parts, are those with the largest changes and a random draw of the rest.

Compound: Cc1cc(ccc1-c1ccccc1)C(=O)N1CCCN(CC1)C(=O)CCl [compound 10]
Assay: probe-labelled cysteine peptide fold change vs DMSO (competition) (log2 fold change); higher = less target engagement (more negative = stronger competition)
Conditions: 10 µM; THP-1; incubation time: 4 h
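Also: competitive profiling in live THP-1 cells: cysteine peptides tagged with an iodoacetamide desthiobiotin (IA-DTB) probe, intensity after compound treatment relative to DMSO-treated cells.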

UniProt O00743, sequence (O00743 whole entry, looked up): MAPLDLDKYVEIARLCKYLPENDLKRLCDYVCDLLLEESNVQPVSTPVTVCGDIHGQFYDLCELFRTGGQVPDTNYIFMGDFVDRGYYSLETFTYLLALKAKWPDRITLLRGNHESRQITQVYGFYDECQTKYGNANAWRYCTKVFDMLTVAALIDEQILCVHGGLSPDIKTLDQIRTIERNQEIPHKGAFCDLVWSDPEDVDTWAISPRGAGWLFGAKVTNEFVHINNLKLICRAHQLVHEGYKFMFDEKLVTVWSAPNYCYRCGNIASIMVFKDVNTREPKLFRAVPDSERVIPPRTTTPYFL
UniProt Q13608, sequence (Q13608 whole entry, looked up): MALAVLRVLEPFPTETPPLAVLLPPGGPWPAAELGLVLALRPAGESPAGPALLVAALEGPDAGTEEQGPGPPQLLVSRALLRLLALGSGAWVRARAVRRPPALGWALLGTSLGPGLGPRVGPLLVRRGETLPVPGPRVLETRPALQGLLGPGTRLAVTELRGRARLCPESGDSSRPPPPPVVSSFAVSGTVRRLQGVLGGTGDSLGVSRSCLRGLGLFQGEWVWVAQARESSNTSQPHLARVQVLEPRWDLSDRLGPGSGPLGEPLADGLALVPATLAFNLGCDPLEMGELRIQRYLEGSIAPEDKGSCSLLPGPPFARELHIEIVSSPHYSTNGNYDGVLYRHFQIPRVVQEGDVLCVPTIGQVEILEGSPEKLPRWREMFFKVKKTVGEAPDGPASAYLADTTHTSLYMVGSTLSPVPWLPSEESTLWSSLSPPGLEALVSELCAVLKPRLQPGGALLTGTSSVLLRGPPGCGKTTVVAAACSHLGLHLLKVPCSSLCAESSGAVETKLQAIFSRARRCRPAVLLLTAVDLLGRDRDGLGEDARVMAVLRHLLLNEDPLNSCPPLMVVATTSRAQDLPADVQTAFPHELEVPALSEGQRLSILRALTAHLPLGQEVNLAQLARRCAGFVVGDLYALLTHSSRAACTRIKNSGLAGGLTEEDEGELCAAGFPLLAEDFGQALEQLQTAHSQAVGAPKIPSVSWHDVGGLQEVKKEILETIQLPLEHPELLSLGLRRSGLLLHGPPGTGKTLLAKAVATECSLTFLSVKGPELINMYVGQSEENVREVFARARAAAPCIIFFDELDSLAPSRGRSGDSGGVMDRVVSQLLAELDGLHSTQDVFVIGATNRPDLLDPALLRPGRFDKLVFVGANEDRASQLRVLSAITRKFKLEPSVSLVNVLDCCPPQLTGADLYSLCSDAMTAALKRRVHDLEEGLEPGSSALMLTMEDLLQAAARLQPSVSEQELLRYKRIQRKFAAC
UniProt Q96BP3, sequence (Q96BP3 whole entry, looked up): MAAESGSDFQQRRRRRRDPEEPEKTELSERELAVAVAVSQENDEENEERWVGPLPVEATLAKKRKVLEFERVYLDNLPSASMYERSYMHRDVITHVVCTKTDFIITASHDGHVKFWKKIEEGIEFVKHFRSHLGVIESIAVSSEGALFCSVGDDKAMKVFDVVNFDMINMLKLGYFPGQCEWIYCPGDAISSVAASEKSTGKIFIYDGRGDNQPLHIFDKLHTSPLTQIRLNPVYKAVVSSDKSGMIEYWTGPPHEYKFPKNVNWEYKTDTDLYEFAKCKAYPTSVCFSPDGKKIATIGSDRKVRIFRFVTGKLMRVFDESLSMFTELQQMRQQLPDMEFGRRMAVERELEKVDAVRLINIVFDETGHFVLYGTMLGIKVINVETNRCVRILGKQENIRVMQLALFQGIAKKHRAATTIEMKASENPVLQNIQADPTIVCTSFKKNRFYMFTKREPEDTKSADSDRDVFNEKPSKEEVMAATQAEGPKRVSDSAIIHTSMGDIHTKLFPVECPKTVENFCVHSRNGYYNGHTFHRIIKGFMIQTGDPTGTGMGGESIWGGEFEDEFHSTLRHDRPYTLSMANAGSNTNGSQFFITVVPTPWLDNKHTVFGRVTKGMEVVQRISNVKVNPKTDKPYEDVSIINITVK
UniProt Q7RTV0, sequence (Q7RTV0 whole entry, looked up): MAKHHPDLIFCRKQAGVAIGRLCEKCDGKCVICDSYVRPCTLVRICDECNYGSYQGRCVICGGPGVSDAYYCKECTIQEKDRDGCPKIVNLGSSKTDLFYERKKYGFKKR
UniProt P50479, sequence (P50479 whole entry, looked up): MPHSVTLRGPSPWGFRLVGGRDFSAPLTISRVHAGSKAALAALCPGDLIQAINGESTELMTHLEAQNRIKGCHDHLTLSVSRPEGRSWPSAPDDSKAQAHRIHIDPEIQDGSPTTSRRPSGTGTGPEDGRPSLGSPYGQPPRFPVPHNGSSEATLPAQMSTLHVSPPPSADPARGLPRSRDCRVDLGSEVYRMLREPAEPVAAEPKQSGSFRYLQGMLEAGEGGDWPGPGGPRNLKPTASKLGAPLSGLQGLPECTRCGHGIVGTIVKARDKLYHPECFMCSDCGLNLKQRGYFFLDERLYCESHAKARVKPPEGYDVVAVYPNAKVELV
UniProt O14917, sequence (O14917 whole entry, looked up): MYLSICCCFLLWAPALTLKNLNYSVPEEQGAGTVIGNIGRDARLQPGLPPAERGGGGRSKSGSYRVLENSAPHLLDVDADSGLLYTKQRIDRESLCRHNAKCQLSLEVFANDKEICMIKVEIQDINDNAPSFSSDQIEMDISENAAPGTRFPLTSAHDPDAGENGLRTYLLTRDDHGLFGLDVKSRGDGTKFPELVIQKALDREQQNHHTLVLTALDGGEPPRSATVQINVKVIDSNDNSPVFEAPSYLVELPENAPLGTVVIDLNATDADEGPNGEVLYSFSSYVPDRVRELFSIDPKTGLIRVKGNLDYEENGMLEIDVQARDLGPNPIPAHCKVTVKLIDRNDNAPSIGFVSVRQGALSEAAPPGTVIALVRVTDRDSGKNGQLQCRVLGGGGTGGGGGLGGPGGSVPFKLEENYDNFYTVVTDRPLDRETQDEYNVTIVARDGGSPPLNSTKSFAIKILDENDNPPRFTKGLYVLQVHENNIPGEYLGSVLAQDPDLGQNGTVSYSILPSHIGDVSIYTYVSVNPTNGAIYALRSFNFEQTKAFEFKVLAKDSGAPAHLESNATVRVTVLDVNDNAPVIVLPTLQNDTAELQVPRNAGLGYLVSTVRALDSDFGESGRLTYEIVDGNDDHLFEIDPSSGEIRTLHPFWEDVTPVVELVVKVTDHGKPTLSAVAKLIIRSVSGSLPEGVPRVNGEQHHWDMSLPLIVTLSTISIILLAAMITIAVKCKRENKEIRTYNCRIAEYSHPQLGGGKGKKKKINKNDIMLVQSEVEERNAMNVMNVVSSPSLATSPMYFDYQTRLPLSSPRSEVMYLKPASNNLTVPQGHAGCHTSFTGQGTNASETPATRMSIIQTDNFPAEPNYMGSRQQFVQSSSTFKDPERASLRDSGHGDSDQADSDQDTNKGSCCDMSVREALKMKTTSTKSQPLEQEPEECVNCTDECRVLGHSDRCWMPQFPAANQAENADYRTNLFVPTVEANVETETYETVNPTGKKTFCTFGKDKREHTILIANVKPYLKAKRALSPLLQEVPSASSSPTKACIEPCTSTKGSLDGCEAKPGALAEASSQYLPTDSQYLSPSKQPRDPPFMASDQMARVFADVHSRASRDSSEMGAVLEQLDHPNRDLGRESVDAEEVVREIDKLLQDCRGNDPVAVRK
UniProt Q9NY27, sequence (Q9NY27 whole entry, looked up): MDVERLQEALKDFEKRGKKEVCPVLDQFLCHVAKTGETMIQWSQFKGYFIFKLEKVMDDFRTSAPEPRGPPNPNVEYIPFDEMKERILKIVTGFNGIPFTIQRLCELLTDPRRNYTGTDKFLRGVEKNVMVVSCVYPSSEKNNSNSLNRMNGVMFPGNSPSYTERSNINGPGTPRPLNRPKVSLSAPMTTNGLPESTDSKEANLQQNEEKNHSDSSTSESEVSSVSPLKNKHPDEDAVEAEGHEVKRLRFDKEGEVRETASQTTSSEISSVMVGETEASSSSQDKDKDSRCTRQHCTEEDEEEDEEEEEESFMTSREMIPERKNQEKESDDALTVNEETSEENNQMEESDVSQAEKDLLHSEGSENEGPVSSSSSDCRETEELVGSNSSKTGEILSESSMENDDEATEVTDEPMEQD
UniProt Q96BK5, sequence (Q96BK5 whole entry, looked up): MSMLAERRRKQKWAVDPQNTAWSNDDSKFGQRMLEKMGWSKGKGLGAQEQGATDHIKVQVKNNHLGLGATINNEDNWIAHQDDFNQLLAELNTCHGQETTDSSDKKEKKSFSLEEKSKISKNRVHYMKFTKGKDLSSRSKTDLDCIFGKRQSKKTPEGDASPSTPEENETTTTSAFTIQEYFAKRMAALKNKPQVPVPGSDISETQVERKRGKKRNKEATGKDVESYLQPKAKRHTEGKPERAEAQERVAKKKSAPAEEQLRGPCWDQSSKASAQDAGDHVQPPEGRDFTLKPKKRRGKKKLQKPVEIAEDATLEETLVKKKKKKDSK
UniProt P30101, sequence (P30101 whole entry, looked up): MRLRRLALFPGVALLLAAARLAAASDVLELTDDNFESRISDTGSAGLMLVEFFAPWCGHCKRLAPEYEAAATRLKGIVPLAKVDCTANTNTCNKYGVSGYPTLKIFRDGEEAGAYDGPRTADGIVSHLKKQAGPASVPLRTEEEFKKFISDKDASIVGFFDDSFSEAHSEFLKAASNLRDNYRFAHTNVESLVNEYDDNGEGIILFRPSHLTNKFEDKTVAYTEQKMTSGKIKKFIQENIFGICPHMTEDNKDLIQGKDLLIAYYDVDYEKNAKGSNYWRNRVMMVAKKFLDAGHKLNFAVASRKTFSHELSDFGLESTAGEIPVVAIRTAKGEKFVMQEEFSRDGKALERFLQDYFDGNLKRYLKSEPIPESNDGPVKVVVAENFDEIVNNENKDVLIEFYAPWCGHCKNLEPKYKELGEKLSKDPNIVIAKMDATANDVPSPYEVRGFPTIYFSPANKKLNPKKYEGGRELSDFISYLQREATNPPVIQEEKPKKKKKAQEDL

Target	probe-labelled cysteine peptide fold change
PLEKHF2_Q9H8W4_219_ICDFCYDLLSAGDMATCQPAR (UniProt Q9H8W4)	-0.498
PHF5A_Q7RTV0_46_ICDECNYGSYQGR (UniProt Q7RTV0)	-0.00469
PPP4R2_Q9NY27_30_EVCPVLDQFLCHVAK (UniProt Q9NY27)	0.0564
PDIA4_P13667_555+558_DVLIEFYAPWCGHCK<|>PDIA3_P30101_406+409_DVLIEFYAPWCGHCK (UniProt P30101+P13667)	-0.251
PML_P29590_140+143_ESADFWCFECEQLLCAK (UniProt P29590)	0.0944
PINX1_Q96BK5_94_NNHLGLGATINNEDNWIAHQDDFNQLLAELNTCHGQETTDSSDKK (UniProt Q96BK5)	0.15
PHGDH_O43175_18_VLISDSLDPCCR (UniProt O43175)	-0.444
PDCD6IP_Q8WUM4_691_CSDIVFAR (UniProt Q8WUM4)	-0.00307
PPWD1_Q96BP3_287_AYPTSVCFSPDGK (UniProt Q96BP3)	0.0829
PPP4C_P60510_130_QITQVYGFYDECLRK<|>PPP2CB_P62714_133_QITQVYGFYDECLRK<|>PPP2CA_P67775_133_QITQVYGFYDECLRK (UniProt P67775+P62714+P60510)	0.0312
PLEK_P08567_295_GCVVTSVESNSNGR (UniProt P08567)	-0.14
PCDH17_O14917_335_DLGPNPIPAHCK (UniProt O14917)	-0.0867
PGK1_P00558_367+379_GCITIIGGGDTATCCAK (UniProt P00558)	0.296
PPP2R5A_Q15172_72_DATSNEQQELFCQK (UniProt Q15172)	0.0287
PLCB3_Q01970_360_CVELDVWK (UniProt Q01970)	0.0505
PPP1CC_P36873_140_IYGFYDECKR<|>PPP1CA_P62140_140_IYGFYDECKR (UniProt P62140+P36873)	0.0922
PPP6C_O00743_129_QITQVYGFYDECQTK (UniProt O00743)	0.0334
PPM1E_Q8WY54_307_QEMFPHDPAEALCR (UniProt Q8WY54)	-0.144
POFUT1_Q9H488_249_NACAMLK (UniProt Q9H488)	-0.308
PPP5D1_E7EU14_47_YQECNK<|>PPP5C_P53041_139_YQECNK (UniProt P53041+E7EU14)	0.0409
POLR2K_P53803_22_QQPMIYICGECHTENEIK (UniProt P53803)	-0.0834
PLXNB2_O15031_1149_TLTETDLYCEPPEVQPPPK (UniProt O15031)	-0.174
PEX6_Q13608_564_HLLLNEDPLNSCPPLMVVATTSR (UniProt Q13608)	0.0661
PPP2R2D_Q66LE6_245_SFNIVDIKPANMEELTEVITAAEFHPHQCNVFVYSSSK (UniProt Q66LE6)	-0.00789
PDLIM4_P50479_258_CGHGIVGTIVK (UniProt P50479)	-0.0847
PDIA3_P30101_85+92_VDCTANTNTCNK (UniProt P30101)	-0.107
PLXNB2_O15031_1504+1506_GQPCSCWPRPDSVVLEWRPGSTAQILSDLDLTSQR (UniProt O15031)	-0.0809
PPP4C_P60510_193_KQEVPHDGPMCDLLWSDPEDTTGWGVSPR (UniProt P60510)	-0.0839
PHKA1_P46020_238_GGPQSVIHVLADEVQHCQSILNSLLPR (UniProt P46020)	0.143

Same assay, conditions: 50 µM; THP-1; incubation time: 4 h

Target	probe-labelled cysteine peptide fold change
PLEKHF2_Q9H8W4_219_ICDFCYDLLSAGDMATCQPAR (UniProt Q9H8W4)	-0.228
PHF5A_Q7RTV0_46_ICDECNYGSYQGR (UniProt Q7RTV0)	-0.327
PPP4R2_Q9NY27_30_EVCPVLDQFLCHVAK (UniProt Q9NY27)	-0.311
PDIA4_P13667_555+558_DVLIEFYAPWCGHCK<|>PDIA3_P30101_406+409_DVLIEFYAPWCGHCK (UniProt P30101+P13667)	-1.15
PML_P29590_140+143_ESADFWCFECEQLLCAK (UniProt P29590)	-0.116
PINX1_Q96BK5_94_NNHLGLGATINNEDNWIAHQDDFNQLLAELNTCHGQETTDSSDKK (UniProt Q96BK5)	0.124
PHGDH_O43175_18_VLISDSLDPCCR (UniProt O43175)	-0.677
PDCD6IP_Q8WUM4_691_CSDIVFAR (UniProt Q8WUM4)	-0.0695
PPWD1_Q96BP3_287_AYPTSVCFSPDGK (UniProt Q96BP3)	0.156
PPP4C_P60510_130_QITQVYGFYDECLRK<|>PPP2CB_P62714_133_QITQVYGFYDECLRK<|>PPP2CA_P67775_133_QITQVYGFYDECLRK (UniProt P67775+P62714+P60510)	-0.109
PLEK_P08567_295_GCVVTSVESNSNGR (UniProt P08567)	-0.138
PCDH17_O14917_335_DLGPNPIPAHCK (UniProt O14917)	-0.403
PGK1_P00558_367+379_GCITIIGGGDTATCCAK (UniProt P00558)	-0.173
PPP2R5A_Q15172_72_DATSNEQQELFCQK (UniProt Q15172)	-0.096
PLCB3_Q01970_360_CVELDVWK (UniProt Q01970)	-0.317
PPP1CC_P36873_140_IYGFYDECKR<|>PPP1CA_P62140_140_IYGFYDECKR (UniProt P62140+P36873)	0.0296
PPP6C_O00743_129_QITQVYGFYDECQTK (UniProt O00743)	0.309
PPM1E_Q8WY54_307_QEMFPHDPAEALCR (UniProt Q8WY54)	-0.28
POFUT1_Q9H488_249_NACAMLK (UniProt Q9H488)	-0.164
PPP5D1_E7EU14_47_YQECNK<|>PPP5C_P53041_139_YQECNK (UniProt P53041+E7EU14)	-0.0811
POLR2K_P53803_22_QQPMIYICGECHTENEIK (UniProt P53803)	-0.286
PLXNB2_O15031_1149_TLTETDLYCEPPEVQPPPK (UniProt O15031)	-0.00622
PEX6_Q13608_564_HLLLNEDPLNSCPPLMVVATTSR (UniProt Q13608)	0.052
PPP2R2D_Q66LE6_245_SFNIVDIKPANMEELTEVITAAEFHPHQCNVFVYSSSK (UniProt Q66LE6)	-0.502
PDLIM4_P50479_258_CGHGIVGTIVK (UniProt P50479)	-0.546
PDIA3_P30101_85+92_VDCTANTNTCNK (UniProt P30101)	-0.048
PLXNB2_O15031_1504+1506_GQPCSCWPRPDSVVLEWRPGSTAQILSDLDLTSQR (UniProt O15031)	-0.762
PPP4C_P60510_193_KQEVPHDGPMCDLLWSDPEDTTGWGVSPR (UniProt P60510)	-0.279
PHKA1_P46020_238_GGPQSVIHVLADEVQHCQSILNSLLPR (UniProt P46020)	-0.161
